Source: PubChem BioAssay
MmCpn inh – Inhibitors of TCP-1 ring complex (TRiC) of Methanococcus maripaludis (MmCpn): qHTS. purified Mm-Cpn ATPase, ADP Transcreener TR-FRET. Potency, µM (series often up to 76.9 µM), for inactives: at the highest dose activity, negative = inhibition, hits mostly inhibitors. 0.031% of 330,000 active. AID 504842, 2011; further: potency means the concentration at half of the fitted maximal effect; on the % scale 0 is the no-effect control and ±100 the full control effect; nearly all actives have a fitted effect of over 80% in size
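Measured: ADP formation by purified Mm-CPN. Conditions: 25 nM protein, 10 uM ATP, Tris pH 7.4 with Mg2+, K+ and DTT, 37°C for 30 min. Detection: Transcreener HTRF after 30 min at room temperature.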
MBNL1 CUG block – qHTS Assay for Inhibitors of MBNL1-poly(CUG) RNA binding | 0.036% of 280,000 active | Muscleblind-like protein 1 (Homo sapiens), Q9NR56 | TR-FRET MBNL1-His/biotin-(CUG)12 binding, 665/545 ratio | Potency, µM (highest dose often 57.5 µM), without a hit: at the highest dose activity change, negative = inhibition, actives largely listed as inhibitors | AID 2675, 2010; active means well fitted inhibition curve with a large enough effect in the signal ratio, with a control signal flat, not every such curve was filed as active; inconclusive means small, poorly fitted or top-dose-only effect, or effect the other way, or a change in a side signal; inactive means no such curve, though single readings can be large or run the other way; the % refers to the signal ratio; further: potency means the concentration at half of the fitted maximal effect; on the % scale 0 is the no-effect control and ±100 the full control effect
Target sequence (Q9NR56 whole entry, looked up): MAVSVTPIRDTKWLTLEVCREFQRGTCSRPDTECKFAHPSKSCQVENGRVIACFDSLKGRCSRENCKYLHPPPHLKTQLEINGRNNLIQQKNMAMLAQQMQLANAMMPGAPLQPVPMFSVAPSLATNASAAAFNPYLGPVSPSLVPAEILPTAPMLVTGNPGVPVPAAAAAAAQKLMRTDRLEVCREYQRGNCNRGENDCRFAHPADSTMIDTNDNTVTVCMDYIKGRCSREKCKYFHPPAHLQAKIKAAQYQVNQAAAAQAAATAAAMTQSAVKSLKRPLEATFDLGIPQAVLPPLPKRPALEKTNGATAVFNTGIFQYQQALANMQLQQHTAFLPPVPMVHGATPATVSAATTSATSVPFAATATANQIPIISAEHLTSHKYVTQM
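TR-FRET between His-tagged MBNL1 and biotin-(CUG)12 RNA, detected with Tb anti-His antibody (0.055 ng/ul) and streptavidin-XL665 (5 nM), 60 min at room temperature. Compounds titrated 92 nM to 58 uM; 665/545 nm ratio normalized to buffer and complex controls.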
pAkt inh – HTS Assay for Inhibitors of Akt Phophorylation: Primary Screen. 0.32% of 360,000 active. Neuro2A IGF-stimulated pAkt S473 HTRF, 20 min; hits give low values. activity change, % for hits at 50 µM; in the data active means activity change below about -80%; inconclusive means mostly about -51% to -80%; further: on the % scale 0 is the no-effect control and ±100 the full control effect
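Neuro2A cells (4,500/well, DMEM with 0.5% FBS) were treated with compound at a single 50 µM final concentration, stimulated with 6 nM IGF for 20 min at 37 °C, and lysed. Phospho-Akt Ser473 was read by HTRF as 665/615 ratio ×10^4.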
uPA generation – qHTS for Inhibitors of Cell Surface uPA Generation; cell surface uPA generation assay, qHTS; Potency, µM (series often up to 38.3 µM), for the others: at the top dose activity change, negative = inhibition, most hits filed as inhibitors; 0.31% of 330,000 active; AID 540303, 2011; active means well fitted inhibition curve with a large enough effect; inconclusive means small, poorly fitted or top-dose-only effect; inactive means no such curve, though single readings can be large or run the other way; tested in mouse RAW 264.7 cells; further: potency means the concentration at half of the fitted maximal effect; on the % scale 0 is the no-effect control and ±100 the full control effect; nearly all actives have a fitted effect of over 55% in size
CCT chaperon mod – High-Throughput Screening for Modulators of Cytosolic Chaperonin Activity; purified chaperonin ATPase assay, HTRF ADP detection, 30 min; activity change, % (no concentration beside the values), hits read low; AID 651819, 2012; 0.3% of 360,000 active; in the data active means activity change below about -30%; further: on the % scale 0 is the no-effect control and ±100 the full control effect
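Enzyme 40 or 20 nM (batch-dependent) in Tris pH 7.4/KCl/MgCl2/DTT; cpd 76 uM single point; ATP 10 uM; 30 min 37 °C; Transcreener ADP HTRF detection, 30 min RT; ratio 665/615.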
Epigenetic reg – Quantitative High-Throughput Screen for Regulators of Epigenetic Control | murine LDR cells, GFP reporter derepression, 30 h | Potency, µM (titrated, usually from 53.9 µM), without a hit: top-dose GFP activation, hits mostly activators | 0.2% of 280,000 active; further: potency means the concentration at half of the fitted maximal effect; % of control where 0% means no effect; nearly all actives have a fitted effect of over 60% in size
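Derepression of a silenced CMV-GFP reporter in murine LDR cells is scored by enumerating GFP-positive cells with a laser-scanning microplate cytometer after 30 hours of treatment at 37 C.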
* marks the source's active call; other numbers are inactive results; [ ] = another dose, or the depositor's remark. A selection: hits, their analogues and other compounds. The true share with any hit is near 0.97%. Unless noted, the call rests on the fitted dose curve; in most records, active means well fitted curve in the direction sought with a large enough effect; inconclusive means small, poorly fitted or top-dose-only effect, or another doubt; inactive means no such curve, though single readings can be large; an effect the other way counts as inactive or inconclusive.

How did CCOC(=O)c1c(N)sc(C(=O)Nc2ccccc2F)c1C do in these assays?
MmCpn inh: 0%; MBNL1 CUG block: -3%; pAkt inh: inactive; uPA generation: inconclusive; CCT chaperon mod: 1; Epigenetic reg: 2%

What do the screens show for `CCN1C(C)=C(C(=O)OC)C(c2ccccc2)N2C(=O)[C@@]3(C(=O)OC)O[C@@]12C1C(=O)CCCC13` (stereo not given in full)?
Epigenetic reg: 0%[10.1 µM]

Results for CCCCS(=O)(=O)NC1=NCN(CCOC(=O)c2ccccc2)CN1 ?
pAkt inh: -103%*; uPA generation: 9%; CCT chaperon mod: -2

What do the screens show for `Cc1nn2c(CN(C(=O)COc3ccccc3)c3ccccc3)nnc2c2ccccc12`?
MmCpn inh: -2%; pAkt inh: inactive; uPA generation: 0%; CCT chaperon mod: -1; Epigenetic reg: 0%

How did Cc1cc(N2CCC(C(=O)Nc3ccc(F)cc3)CC2)nc(-c2ccccc2)n1 do in these assays?
MmCpn inh: -2%; MBNL1 CUG block: 4%; pAkt inh: inactive; uPA generation: 2%; CCT chaperon mod: -1; Epigenetic reg: 1%

What do the screens show for `C[C@H]1COC(=O)CC/C=C\C[C@H](CC(=O)N(CCO)Cc2ccccc2)C(=O)N1`?
MmCpn inh: 3%; pAkt inh: inactive; uPA generation: -51%; CCT chaperon mod: 0

What do the screens show for `CC1CCN(CC2CCN(C(=O)NCc3ccc(F)cc3)CC2)CC1`?
Epigenetic reg: 0%

What do the screens show for `CCCOc1ccc(Br)cc1CSC(=N)N`?
MmCpn inh: 2%; MBNL1 CUG block: -5%; pAkt inh: inactive; uPA generation: 5.6µM*; CCT chaperon mod: -1; Epigenetic reg: 0%

Results for CCOc1ccc(NC(=O)Cn2cc(C(=O)c3ccc(CC)cc3)c(=O)c3ccc(C)nc32)cc1 ?
Epigenetic reg: 3%

Results for Cc1ccc2onc(CNC(=O)N(C)Cc3ccccc3)c2c1 ?
Epigenetic reg: 5%

Results for Nc1[nH]c(=O)nc2snnc12 ?
pAkt inh: inactive; uPA generation: -7%; CCT chaperon mod: -1

How did CCN(CC)S(=O)(=O)c1ccc(C(=O)Nc2cc(S(=O)(=O)N3CCOCC3)ccc2O)cc1 do in these assays?
MmCpn inh: -2%; pAkt inh: inactive; uPA generation: -3%; CCT chaperon mod: -2

How did CCOC(=O)c1c(-c2ccc(C)cc2)csc1NC(=O)/C(C#N)=C/c1ccc(O)c(OC)c1 do in these assays?
MmCpn inh: -2%; MBNL1 CUG block: 2%; pAkt inh: inactive; uPA generation: 3%; CCT chaperon mod: 0; Epigenetic reg: 11µM*

What do the screens show for `C=C(C)C(=O)Oc1ccc(N2C(=O)CCC2=O)cc1`?
MmCpn inh: 1%; MBNL1 CUG block: 2%; pAkt inh: inactive; uPA generation: inconclusive; CCT chaperon mod: 1; Epigenetic reg: 22µM*

What do the screens show for `COc1ccc2c(c1OC)C(=O)N(c1ccc(F)cc1)C2`?
MmCpn inh: 0%; MBNL1 CUG block: 5%; pAkt inh: inactive; uPA generation: -12%; CCT chaperon mod: -40*

Results for O=C1CC(c2cccc(Cl)c2)Cc2nc(N3CCOCC3)ncc21 (stereo not given) ?
MmCpn inh: -1%; MBNL1 CUG block: -7%; pAkt inh: inactive; uPA generation: 2%; CCT chaperon mod: 1; Epigenetic reg: 2%

What do the screens show for `C=CCn1c(SCCOc2ccccc2)nnc1C(C)NC(=O)c1ccccc1` (stereo not given)?
MmCpn inh: 2%; MBNL1 CUG block: 11%; uPA generation: 1%; CCT chaperon mod: -1; Epigenetic reg: 0%

What do the screens show for `O=C(CCCOc1ccccc1)NN1C(=O)NC2(CCCCC2)C1=O`?
MmCpn inh: -1%; pAkt inh: inactive; uPA generation: 1%; CCT chaperon mod: 4

How did COc1cc(NC(=O)NCCn2nnc3cc(S(=O)(=O)N(C)C)ccc32)cc(OC)c1 do in these assays?
Epigenetic reg: -6%

What do the screens show for `CCOC(=O)c1ccc(C(=O)OCC)nc1`?
MmCpn inh: 0%; MBNL1 CUG block: 4%; pAkt inh: -106%*; uPA generation: -1%; CCT chaperon mod: -1; Epigenetic reg: -1%

How did CN(C)CCCNC(=O)C(=O)NCC1CCCO1 (stereo not given) do in these assays?
MmCpn inh: -3%; MBNL1 CUG block: -2%; pAkt inh: inactive; uPA generation: 4%; CCT chaperon mod: 3; Epigenetic reg: 0%

Results for O=C(NCCN1C(=O)S/C(=C\c2ccccc2Cl)C1=O)C1=COCCO1 ?
MmCpn inh: 0%; pAkt inh: inactive; uPA generation: 7.9µM*; CCT chaperon mod: 1

How did Nc1c(C(=O)Nc2ccc(C(=O)O)cc2)sc2nc3c(cc12)CCCC3 do in these assays?
Epigenetic reg: -1%

Results for CC(C)(C)NC(=S)NNC(=O)c1cccc(Br)c1 ?
MmCpn inh: 2%; MBNL1 CUG block: 1%; pAkt inh: inactive; uPA generation: -5%; CCT chaperon mod: -1; Epigenetic reg: 18µM*

What do the screens show for `Cc1csc(NC(=O)CSc2nnnn2C)n1`?
MmCpn inh: -2%; MBNL1 CUG block: -3%; pAkt inh: -117%*; uPA generation: -3%; CCT chaperon mod: 1; Epigenetic reg: -1%

What do the screens show for `CC(NC(=O)Cn1cnnn1)C12CC3CC(CC(C3)C1)C2` (stereo not given)?
MmCpn inh: 2%; MBNL1 CUG block: 14%; pAkt inh: inactive; uPA generation: 2%; CCT chaperon mod: -91*; Epigenetic reg: 3%

What do the screens show for `CCCCN(C)CCCNC(=O)Cn1ncc2c3ccccc3n(Cc3cccc(Cl)c3)c2c1=O`?
Epigenetic reg: 4%
